The list is not random: actives were taken first. Their share in the collection is about 5.7%.
B2AR arrestin – beta2AR (human) beta-arrestin recruitment activity | P07550 | beta-arrestin recruitment to beta2AR, cell-based reporter | Potency, µM (titrated, usually from 46.1 µM), for inactives: at the top dose activation, most hits filed as activators | actives 0.02% (n = 330,000);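 note: 0% = DMSO controls and full agonism = EC100 isoproterenol or metaproterenol; nearly all actives have a fitted effect of over 65% in size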
Target sequence (P07550 whole entry, looked up): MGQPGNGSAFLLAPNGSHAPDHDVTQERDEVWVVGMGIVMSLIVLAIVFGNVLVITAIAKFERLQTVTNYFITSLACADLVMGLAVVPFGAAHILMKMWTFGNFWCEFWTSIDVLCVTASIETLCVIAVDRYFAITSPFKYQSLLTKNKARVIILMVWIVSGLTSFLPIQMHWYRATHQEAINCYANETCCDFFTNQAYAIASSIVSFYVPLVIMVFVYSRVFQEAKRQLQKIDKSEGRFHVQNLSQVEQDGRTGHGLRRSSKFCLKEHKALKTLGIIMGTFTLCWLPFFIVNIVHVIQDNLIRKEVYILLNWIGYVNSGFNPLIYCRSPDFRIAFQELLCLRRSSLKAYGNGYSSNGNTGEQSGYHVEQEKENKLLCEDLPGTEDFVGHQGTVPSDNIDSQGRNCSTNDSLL
NPSR antagonist – neuropeptide S receptor (human) antagonism, cAMP; Q6W5P4; CHO-NPSR cells, cAMP TR-FRET, antagonist mode; Potency, µM (highest dose often 38.3 µM), for the others: at the top dose activity change, negative = inhibition, hits mostly inhibitors; actives 1% (n = 220,000); AID 1461; note: nearly all actives have a fitted effect of over 50% in size
RORgamma inh – inhibitors of mouse ROR gamma transcriptional activity | actives 5.4% (n = 310,000) | Potency, µM (series often up to 53.6 µM), for the others: at the highest dose activity change, negative = inhibition, most hits filed as inhibitors | Drosophila S2 Gal4-RORgamma UAS-luciferase reporter, 20 h; note: nearly all actives have a fitted effect of over 60% in size
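Compounds are pin-transferred onto Drosophila Schneider cells expressing a copper-inducible Gal4–ROR gamma transactivation domain fusion. After 1 hr, copper sulfate is added to 700 uM final; luciferase is read 20 hr later.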
Gal4-VP16 FLuc – Gal4-VP16 reporter inhibition counter-screen. Drosophila S2 Gal4-VP16 UAS-luciferase, luminescence, 20 h. Potency, µM (top dose mostly 53.6 µM), for inactives: at the highest dose activity, negative = inhibition, actives largely listed as inhibitors. actives 3.5% (n = 310,000);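 note: Gal4-VP16 expression switched on by copper sulfate through the metallothionein promoter; nearly all actives have a fitted effect of over 50% in size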
* = called active by the depositor; ? = inconclusive; · = no result shown; ! = repeats disagree; [ ] = another dose, or the depositor's remark. Calls come from the whole dose curve; as a rule, active = well fitted curve in the direction sought with a large enough effect; inconclusive = small, poorly fitted or top-dose-only effect, or another doubt; inactive = no such curve, though single readings can be large; an effect the other way counts as inactive or inconclusive. Unless noted, % is set by controls: 0 for no effect and ±100 for the full control effect; potency is the fitted concentration of half-maximal effect.

SMILES	B2AR arrestin	NPSR antagonist	RORgamma inh	Gal4-VP16 FLuc
COc1ccccc1N1CCN(C(=S)Nc2cccc(C)c2)CC1	0%	36%	5µM*	20µM*
COc1ccc(C(=O)/C(Br)=C/C(=O)O)cc1	·	·	?	-12%
Cc1cc(Sc2nnc(/N=C/N(C)C)s2)c2ccccc2n1	-1%	?	8.9µM*	?
COCc1ccc(CN2CCC(n3nccc3NC(=O)CCOc3ccccc3)CC2)o1	0%	·	8.9µM*	?
CC(C)Cn1c(N)c(C(=O)COC(=O)COc2cccc(C(F)(F)F)c2)c(=O)n(C)c1=O	0%	·	30%	-19%
O=C(Nc1ccc2c(c1)OCCO2)C1CC(c2ccccc2Cl)=NO1 (stereo unspecified)	-1%	·	-27%	13%
Cc1nn(-c2ccccc2)c(N2CCCC2)c1/C=N/NC(=O)c1cc2ccccc2cc1O	-1%	-1%	3.5µM*	3.5µM*
O=C(c1cc(C(F)(F)F)cc(C(F)(F)F)c1)N1CCC2(CC1)CN(c1ccccc1)C2	·	·	-1%	6%
CCCn1c(CC)nc([N+](=O)[O-])c1S(=O)(=O)c1ccccc1	0%	?	7.9µM*	18µM*
CSCC[C@H](N)C(=O)N[C@@H](CO)C(=O)N[C@@H](CCCN=C(N)N)C(=O)N1CCC[C@H]1C(=O)N[C@@H](C)C(=O)N[C@@H](CS)C(=O)N1CCC[C@H]1C(=O)N[C@@H](CC(N)=O)C(=O)N[C@@H](CC(=O)O)C(=O)N[C@@H](CCCCN)C(=O)N[C@@H](Cc1ccc(O)cc1)C(=O)N[C@@H](CCC(=O)O)C(=O)O	·	·	8%	-3%
COc1ccc(-c2n[nH]c(C)c2-c2ccc(Cl)cc2)c(O)c1OC	0%	?	7.1µM*	7.1µM*
COc1ccc(-n2cnc3cc(NCc4cccs4)ccc32)cc1	0%	-22%[46.1 µM]	14µM*	7%
COc1cccc(CNC(=O)CCS(=O)(=O)c2ccc3c(c2)oc(=O)n3C)c1	1%	·	5%	-2%
Cc1cc(=O)[nH]c(SCC(=O)Nc2cccc(S(=O)(=O)N3CCOCC3)c2)n1	0%	·	·	·
COc1ccc(OCC(=O)NC(=S)NNC(=O)COc2ccc(Br)cc2Cl)cc1	0%	5%	10µM*	3%[10 µM]
Cc1ccsc1-c1n[nH]c(=S)n1C1CCCCC1	0%	-1%	3.5µM*	?
C=C1c2ccccc2O[C@H](C(=O)OCC)[C@@H]1CC(C)(C)c1ccccc1	·	·	9%	14%
C=CCOC(=O)N[C@@H](Cc1ccccc1)/C(C(=O)OC)=C(\C)NCc1ccccc1	·	·	?	6%
CCOC(=O)[C@H]1[C@H]2COc3ccc(Cl)cc3[C@@H]2N2C(=O)[C@@H](C)NC(=O)[C@@]12C	-1%	·	·	·
O=c1c(-c2cccs2)nc2cnc(N3CCNCC3)nc2n1Cc1cccs1	·	·	18µM*	8.9µM*
Cc1sc2ncnc(NCC3CCCO3)c2c1C (stereo unspecified)	0%	-2%[46.1 µM]	37%	?
CCN(CC)CCN(C(=O)c1ccc(S(=O)(=O)N2CCCCC2)cc1)c1nc2cc3c(cc2s1)OCO3	0%	10µM*	1%	-8%
Cc1cc(C)cc(NC(=O)N2CCCN(Cc3c(F)cccc3Cl)CC2)c1	-1%	20%	1%	-5%
CC(C)C(=O)Nc1ccc(-c2nc3ccccc3c(=O)o2)cc1	-1%	-6%	11µM*	?
CN1CCN(C(=O)c2ccc3c(=O)n(Cc4ccc(Cl)cc4)c(=S)[nH]c3c2)CC1	-1%	?	7.1µM*	?
SMILES	B2AR arrestin	NPSR antagonist	RORgamma inh	Gal4-VP16 FLuc
S=c1c2c(nc3nc[nH]n13)CCC2	13%	?	?	0.89µM*
CCNc1ncc2nc(-c3cccs3)c(=O)n(Cc3cccc(OC)c3)c2n1	·	·	-14%	8%
Cc1ccccc1OCc1nc2ccccc2c(=O)n1/N=C/c1c[nH]c2ccccc12	1%	-51%	?	-19%
Cc1ccccc1-c1ocnc1C(=O)Nc1ccccc1NC(=O)c1ccccn1	11%	·	2.2µM*	7.1µM*
COC(=O)c1ccc(C(NC(=O)OCc2ccccc2)/C(=C/[C@@H](C)C(=O)NCc2nc3ccccc3n2C)c2cccnc2)cc1 (stereo partly specified)	·	·	43%	10%
Cc1ccc(-c2nsc3c(N4CCC(C(N)=O)CC4)ncnc23)cc1	0%	8%[46.1 µM]	?	0.63µM*
CC(C)COn1c(=S)[nH]c2ccccc2c1=O	-1%	-10%[46.1 µM]	2.2µM*	10µM*
CN(Cc1ccco1)c1cc(-c2ccoc2)ncn1	·	·	-5%	6%
Cc1nc2c(ccc3nc(NC(=O)Cc4cccc5ccccc45)sc32)s1	-1%	0%	17%	1%
CCOc1ccc(CCNC(=O)c2nnc(CS(=O)(=O)c3ccccc3)o2)cc1OCC	1%	·	17%	0%
Cc1nc2nc(SCC(=O)c3ccc([N+](=O)[O-])cc3)[nH]c2cc1Br	0%	10%[46.1 µM]	2.5µM*	?
CC(C)Oc1ccc(/C=C(/NC(=O)c2ccccc2)C(=O)NC(Cc2ccccc2)C(=O)O)cc1 (stereo unspecified)	0%	·	-12%	3%
CC(C)(C)c1ccc(-c2csc(NNC3=NCCCCC3)n2)cc1	0%	?	13µM*	?
CC(C)CNC(=S)NC(=O)c1ccccc1Cl	-1%	11%	5µM*	11µM*
Fc1ccc2c(c1)C(c1ccncc1)=NNC(c1ccccc1)=N2	3%	-9%[46.1 µM]	10µM*	?
COC(=O)N[C@@H](c1cccc(F)c1)C(C(C)=O)C(=O)OC (stereo partly specified)	·	·	8%	-1%
CN(C)CCSc1nnc(-c2ccccc2)o1	0%	-4%[46.1 µM]	-41%	-10%
COc1ccc(N2C(=O)/C(=C\c3ccco3)N=C2SCC(=O)N(C(C)C)C(C)C)cc1Cl	4%	?	?	10µM*
CC1(NC(=O)Cc2c(F)cccc2Cl)CCS(=O)(=O)C1 (stereo unspecified)	-1%	·	·	·
Cc1ccc(NC(=O)COC(=O)CCC2CCCC2)cc1S(=O)(=O)N1CCOCC1	0%	·	·	·
O=C(Nc1ccccc1N1CCCC1)c1cc2ccccc2o1	0%	?	27%	-9%
CC(NC(=O)Nc1nnc(C(F)(F)F)s1)(C(F)(F)F)C(F)(F)F	0%	10µM*	5µM*	5.6µM*
COCCn1c(C)cc(C(=O)CSc2nnc3ccccn23)c1C	0%	-5%[46.1 µM]	3.2µM*	?
NC(N)=NCCC[C@H](N)C(=O)NCC(=O)N[C@@H](CC(=O)O)C(=O)O	·	·	-10%	-5%
Cc1c(-c2n[nH]c(=S)n2-c2ccc(C(F)(F)F)cc2)nnn1-c1ccccc1	1%	-17%	5.6µM*	?
Fc1ccc(Br)cc1C1C=C(c2ccc(Br)cc2)Nc2ncnn21 (stereo unspecified)	3%	-14%[46.1 µM]	6.3µM*	?
COC(=O)[C@@H](O)CC[C@@H](C)Cc1c(OC)c(OC)c(C)c(OC)c1OC	·	·	4%	0%
Cc1ccc(CNC(=O)C2CCC(=O)N(CCCN3CCOCC3)C2)cc1 (stereo unspecified)	0%	·	-16%	-6%
Cc1ccc(CC(=O)Nc2nc3c(s2)CCCC3)cc1	0%	-11%[46.1 µM]	-20%	10%
CC[C@H](C)[C@H](NC(=O)[C@H](C)NC(=O)[C@H](Cc1cnc[nH]1)NC(=O)[C@@H]1CCCN1C(=O)CNC(=O)[C@H](CC(C)C)NC(=O)[C@H](CC(C)C)NC(=O)[C@H](Cc1ccc(O)cc1)NC(=O)CNC(=O)[C@H](C)NC(=O)[C@H](CO)NC(=O)[C@H](CC(N)=O)NC(=O)[C@H](CC(C)C)NC(=O)[C@@H](NC(=O)[C@H](Cc1c[nH]c2ccccc12)NC(=O)CN)[C@@H](C)O)C(=O)O	·	·	1%	-5%
